Data as given in PubChem BioAssay AID485297 (National Center for Advancing Translational Sciences (NCATS), 2010).
In all, about 320,000 compounds went through this assay and about 9,100 (2.8%) were called active. Not shown: some 3% with an inconclusive outcome. The sample holds actives, similar compounds and a random draw of the others, so the mix is not that of the screen. Calls come from the whole dose curve; as a rule, active = well fitted activation curve with a large enough effect; inconclusive = small, poorly fitted or top-dose-only effect; inactive = no such curve, though single readings can be large or run the other way.

Test: qHTS Assay for Rab9 Promoter Activators; note: nearly all actives have a fitted effect of over 60% in size; for activation, negative = inhibition: % of control where 0% means no effect
Settings: Huh7 Rab9 promoter-luciferase reporter, luminescence, 24 h; series mostly up to 9.22 µM; activation, negative = inhibition: at the top concentration
From the text: NIH Chemical Genomics Center [NCGC] NIH Molecular Libraries Probe Production centers Network [MLPCN] MLPCN Grant: MH089537-01 Assay Submitter (PI): Yiannis A. Ioannou NCGC Assay Overview: Niemann Pick Type C (NPC) is a rare neurodegenerative lipidosis that is characterized by lipid storage in the endosomal/lysosomal system. Treatment modalities for this devastating disease are currently non-existent due to the severe obstacles associated with accessing the central nervous system with proteins or genes (Ioannou, 2000). We have developed a new paradigm, termed "Orphan Receptor Bypass Therapy" (ORByT), to address these disorders. This paradigm posits the existence of endogenous "suppressor" proteins whose expression can dramatically improve LSD pathogenesis. The goal is the identification/discovery of small chemical compounds that can modulate the expression of these proteins and provide a new treatment modality for these devastating disorders. One such protein whose overexpression reverses aspects of the NPC phenotype is Rab9. We have developed and optimized a cell based luciferase reporter assay in 1536 well format for the identification of up-regulators of the Rab9 promoter.
The Rab9 promoter is cloned in front of the luciferase reporter gene, therefore […] promoter activation results in luciferase expression. Frozen stock of the Rab9 promoter transfected Huh7 cells were obtained from the laboratory of Dr. Yiannis Ioannou (The Mount Sinai School of Medicine, New York, NY). Cells were propagated and maintained at NCGC in medium containing RPMI-1640 supplemented with 10% FBS, 2mM L-glutamine, and 50ug/ml penicillin/streptomycin. Cells were harvested in and plated for assays in OP-MEM I reduced-serum medium supplemented with 10% FBS. The Amplite luciferase reporter gene assay kit was purchased from ABD Bioquest and prepared/stored according to manufacturers recommendations. qHTS Assay Setup: 1.Dispensed 5ul of Huh7 cells stably expressing Rab9-luciferase at a density of 1500 cells per well 1536-well plates. 2.Incubate cells at 37C, 5% CO2, and 95% humidity for 2 hours. 3.Transferred 23nl per well of compound in DMSO solution. 4.Incubated at 37C, 5% CO2, and 95% humidity for 24 hours. 5.Dispensed 3ul per well of Amplite reagent(ABD Bioquest) per well. 6.Incubate at ambient for 10 minutes. 7.Read using the luminescence protocol on the ViewLux plate reader (Perkin Elmer).
Potency is the fitted concentration of half-maximal effect.

Compound	activation, negative = inhibition	Potency
Cc1ccc(S(=O)(=O)N(C)C)cc1NC(=O)C(C)OC(=O)c1ccc2ccccc2n1 (stereo not given)	-1.95% (inactive)	–
O=C(CN1CCN(C2CCS(=O)(=O)C2)CC1)N1N=C(c2ccc(Cl)cc2)CC1c1ccco1 (stereo not given)	-4.64% (inactive)	–
Cc1ccc2[nH]cc(CCCN3C(=O)c4ccccc4C3=O)c2c1	-0.334% (inactive)	–
Cn1c(=O)c(C(=O)Nc2ncccn2)c(O)c2ccccc21	–	3160 nM (active)
O=C(CSc1nnc2ccccn12)c1ccccc1	–	2510 nM (active)
O=C(c1cc(COc2c(F)cccc2F)on1)N1CCSCC1	–	3160 nM (active)
Cc1ccc(NC(=O)c2cc3ccccc3o2)cc1	–	3980 nM (active)
Cc1cc(C(=O)OCC(=O)Nc2nnc(C(C)C)s2)c2ccccc2n1	1.65% (inactive)	–
CCCCCCCCC(=O)NCCOc1ccccc1	0.417% (inactive)	–
COC(=O)c1cc2c(ccn2C)n1C	-7.96% (inactive)	–
COc1ccccc1-n1ccnc1SCC(=O)NC(C)(C)C	-2.9% (inactive)	–
COc1ccc(C(=O)NCc2nnc(SCC(=O)Nc3cccc(OC)c3)o2)cc1	-2.44% (inactive)	–
O=[N+]([O-])c1ccc2c(c1)Nc1nc3ccccc3nc1N2	-2.05% (inactive)	–
CCCC[C@]12Cc3cc(OC)c(OC)cc3C(O1)C1=C(CC3(CCCCC3)OC1=O)O2	-3.75% [at 1.84 µM] (inactive)	–
CCOc1ccc(Nc2nc(Cl)nc(N3CCN(c4ccc(OC)cc4)CC3)n2)cc1	-7.09% (inactive)	–
CCN1C(=S)N[C@@H](c2cccc(C(F)(F)F)c2)C(C(=O)OC)=C1C	-0.0689% (inactive)	–
O=C(Nc1ccccc1N1CCOCC1)c1csc2c1CCCC2	3.79% (inactive)	–
Cc1cc(CN(C)C(=O)c2cc(COc3ccc(C)c(C)c3)on2)n[nH]1	–	2000 nM (active)
Cc1ccc(S(=O)(=O)N2CCCCC2)cc1NC(=O)c1cccnc1	0.0836% (inactive)	–
CC1CC2C3CCC4=CC(=O)C=C[C@]4(C)[C@@]3(F)[C@@H](O)C[C@]2(C)[C@@]1(O)C(=O)CO (stereo not given in full)	4.04% [at 46.1 µM] (inactive)	–
CS(=O)(=O)N1CCc2nc(-c3ccccc3)sc2C1	–	1580 nM (active)
CN(C1CCS(=O)(=O)C1)S(=O)(=O)c1ccc2ccccc2c1 (stereo not given)	0.342% (inactive)	–
O=C(Nc1cccnc1Oc1ncnc2cc(Cl)ccc12)c1ccc(F)cc1	-0.405% (inactive)	–
N#CCC(=O)Nc1ccc(C(=O)OCC(=O)Nc2sc3c(c2C#N)CCCC3)cc1	-8.12% (inactive)	–
O=C(Nc1ccccc1Cl)O/N=C(/c1ccccc1)c1ccccn1	9.2% (inactive)	–
Cc1ccc(OCc2nc3ccccc3n2C)cc1	–	1780 nM (active)
O=C(COC(=O)c1c(Cl)cccc1Cl)Nc1cccc(S(=O)(=O)NC2=NCCCCC2)c1	0.239% (inactive)	–

Compound	activation, negative = inhibition	Potency
O=C(CN1CCN(S(=O)(=O)c2cccc(Cl)c2)CC1)N1CCCCC1	-2.8% (inactive)	–
Cc1cc(C)cc(-c2nnc(SCC(=O)NC3CC3)o2)c1	0.777% (inactive)	–
CCN(CC)CCn1c2c(c(SCC(=O)Nc3nc4ccccc4s3)nc1=O)CCCC2	0.858% (inactive)	–
COc1ccccc1/C=C/C(=O)OCC(=O)NC1CCCCCC1	-1.16% (inactive)	–
Cc1sc(NC(=O)c2ccc3ncsc3c2)c(C(N)=O)c1C	–	1580 nM (active)
COc1cc(C(=O)OCc2ccc([N+](=O)[O-])cc2)cc(OC)c1OC	-2% (inactive)	–
CC(C(=O)N(C)CC(=O)Nc1ccccc1C(F)(F)F)N1C(=O)c2ccccc2C1=O (stereo not given)	0.587% (inactive)	–
CCn1nc(C(=O)OCC(=O)N2c3ccccc3CC2C)c2ccccc2c1=O (stereo not given)	10.4% (inactive)	–
Nn1c(SCC(=O)Nc2nccs2)nnc1-c1ccco1	-2.6% (inactive)	–
O=C(CN1C(=O)NC2(CCCCC2)C1=O)N1CCN(C(=O)c2cccs2)CC1	1.86% (inactive)	–
CCN(CC(=O)NCc1ccc(Cl)cc1)C(=O)c1c(C)noc1C	-2.5% (inactive)	–
CCC(=O)Nc1ccc2nn(-c3ccc(F)cc3)nc2c1	–	631 nM (active)
O=[N+]([O-])c1cccc(/C=N/Nc2ncc(Br)cn2)c1	–	2820 nM (active)
COC(=O)c1ccc(CSc2ccc(S(=O)(=O)N3CCCCC3)cn2)cc1	-0.29% (inactive)	–
CC(=O)Nc1ccc(NC(=O)CSc2nnc(C3CC3)n2-c2ccccc2)cc1	-4.66% (inactive)	–
CC(=O)c1sc(N/N=C/c2ccc(C(C)C)cc2)nc1C	–	794 nM (active)
Cc1ccc2c(c1)c1ncnc(N3CCc4ccccc4C3)c1n2C	28.8% (inactive)	–
COc1ccc(C(=O)NCc2ccc(Cl)cc2)cc1S(=O)(=O)N1CCCC1	-4.13% (inactive)	–
Cc1[nH]n(C)c(=O)c1C(=O)c1c(-c2c(Cl)cccc2Cl)noc1C	-6.11% (inactive)	–
O=C(CSC(=S)N1CCCCC1)c1c(F)cccc1F	–	1410 nM (active)
O=C(Nc1cc(-c2nc3ncccc3o2)ccc1Cl)c1ccco1	13.9% (inactive)	–
CCOc1ccc(N/C=C/C(=O)c2ccccc2)cc1	–	316 nM (active)
Cc1nnc2n1N=C(c1ccccc1)CS2	-13.1% (inactive)	–
CCCNC(=O)CCc1c(C)nc2c(c(C)nn2-c2ccc(C)cc2)c1C	-3.89% (inactive)	–
O=C(NC1CC1)c1ccc2c(c1)NC(=O)c1ccccc1S2	0.355% (inactive)	–
Cc1cc(NC(=O)CCC(=O)N(CC(=O)NCC2CCCO2)c2ccccc2)no1 (stereo not given)	3.92% (inactive)	–
O=C(Nc1ccncc1)c1cc2ccccc2o1	28.1% (inactive)	–

Compound	activation, negative = inhibition	Potency
CN(C(=O)COC(=O)Cn1cnc2c1c(=O)n(C)c(=O)n2C)C1(C#N)CCCCC1	2.9% (inactive)	–
CC1CN/C(=C\C(=O)c2ccc(Br)cc2)C(=O)N1 (stereo not given)	–	501 nM (active)
Cc1nn2cc(-c3ccc(Cl)cc3)cnc2c1Br	–	1120 nM (active)
Cc1ccc2c(CN3CCN(S(=O)(=O)c4ccccc4C(F)(F)F)CC3)cc(=O)oc2c1	-8.96% (inactive)	–
CCN(CC(=O)Nc1ccc(C)c(S(=O)(=O)N(C)C)c1)Cc1ccccc1	2.23% (inactive)	–
CSc1ccccc1C(=O)OCC(=O)N1CCN(C(C)=O)CC1	10.5% (inactive)	–
CC1CCCCN1S(=O)(=O)c1ccc(C(=O)Nc2nnc(-c3cccs3)o2)cc1 (stereo not given)	-20.4% (inactive)	–
Cc1ccc(-c2nn(-c3ccccc3)cc2C(=O)NC2CCC(O)CC2)cc1 (stereo not given)	14.2% (inactive)	–
O=C(c1cc(-c2cccs2)on1)N1CCCCC1	–	562 nM (active)
CC(=O)Nc1cccc(-c2nc3ccccc3s2)c1C	11% (inactive)	–
O=C(O)c1ccc(N=NN2CCOCC2)cc1	-0.19% (inactive)	–
CCOc1ccccc1NC(=O)NC1CCCCCCC1	0.121% (inactive)	–
CCCc1nc2oc3c(=O)[nH]cnc3c2c2c1COC(C)(C)C2	-1.12% (inactive)	–
O=C(CNC(=O)c1ccccc1F)c1ccc(Br)cc1	–	1260 nM (active)
Cc1ccc(NC(=O)CNCc2ccccn2)cc1S(=O)(=O)N(C)C	19.9% (inactive)	–
COc1ccc(Br)cc1C(=O)NC(=S)Nc1cc(-c2nc3ccccc3[nH]2)ccc1C	-4.21% (inactive)	–
COC(=O)C1CCN(C(=O)c2cc(=O)[nH]c3ccccc23)CC1	-3.49% (inactive)	–
CCCCC/C=C/C1=CC(=O)C[C@H](c2ccc(Cl)cc2)C1	1.49% (inactive)	–
CCCCN(C(=O)c1ccc2ccccc2c1)c1c(N)n(CCCC)c(=O)[nH]c1=O	-2.5% (inactive)	–
O=C(NCCc1c[nH]c2ccccc12)c1cccc(Br)c1	-1.43% [at 1.84 µM] (inactive)	–
Cc1cccc(NC(=S)NCCc2ccc(Cl)cc2)c1C	-1.92% (inactive)	–
N/C(=N\OC(=O)/C=C/c1ccccc1)c1ccc(Br)cc1	3.85% (inactive)	–
Cc1c(O)c(C)c2c(c1O)C(=O)C[C@@H](c1ccccc1)O2	-3.21% (inactive)	–
Cc1cccc(/C(N)=N/OC(=O)c2ccccc2Cl)c1	–	891 nM (active)
CCN(CC)CCN1C(=O)C(=O)/C(=C(/O)c2cnn(-c3ccccc3)c2C)C1c1cccs1 (stereo not given)	–	2510 nM (active)
CCc1ccccc1NC(=O)CN(C)C(=O)c1cc(C2CC2)nn1-c1ccccc1	-6.71% (inactive)	–
COc1ccccc1CNS(=O)(=O)c1cc(C(=O)NCc2ccccn2)c(Cl)cc1Cl	-2.2% (inactive)	–

Compound	activation, negative = inhibition	Potency
COc1ccc(C[C@H](C(=O)O)N2C(=O)c3ccc(C(=O)O)cc3C2=O)cc1	-0.624% (inactive)	–
CSc1nnc2ccc(-c3ccc(C)cc3)nn12	11.7% (inactive)	–
N#Cc1ccc(OCc2nnc(-c3ccc([N+](=O)[O-])cc3)o2)cc1	29.6% (inactive)	–
CCCCOc1ccc(-c2nnc(-c3ccco3)o2)cc1	–	1410 nM (active)
O=C(c1ccccc1)N1CCN(C(=O)N2CCCCC2)CC1	1.56% (inactive)	–
O=C(Nc1ccc(C(=O)N2CCCCC2)cc1)c1cccc([N+](=O)[O-])c1	2.09% (inactive)	–
CCCn1nc(C(=O)NNC(=O)CCOc2ccccc2OCC)c2ccccc2c1=O	-1.1% (inactive)	–
COc1ccc(NC(=S)N2CCCC(CO)C2)c(OC)c1 (stereo not given)	-2.36% (inactive)	–
CCOC(=O)CSc1nnc(-c2ccncc2)o1	-6.83% (inactive)	–
C=CCNC(=O)c1ccc(C)c(Br)c1	-1.69% (inactive)	–
Cc1nc(-c2ccc(NC(=O)c3cccs3)cc2)cs1	–	398 nM (active)
CCCCc1ccc(NS(=O)(=O)c2cccc(C(=O)N3CCCN(C)CC3)c2)cc1	-0.577% (inactive)	–
COc1ccccc1C(=O)NCCC(=O)NC1=NCCS1	0.791% (inactive)	–
COc1ccc(Cl)cc1C(=O)OCC(=O)NCc1cccs1	2.82% (inactive)	–
Cc1ccc(OCCC(=O)Nc2ccc(S(=O)(=O)Nc3nccs3)cc2)cc1	-11.6% (inactive)	–
COC(=O)c1ccc(NC(=O)CSc2nncn2-c2cccnc2)cc1	0.416% (inactive)	–
Cc1cc(/C=N/NC(=O)c2cccnc2)c(C)n1CC(C)C	–	2820 nM (active)
O=C(CSc1ncnc2sccc12)N1CCN(C(=O)c2cccs2)CC1	0.66% (inactive)	–
C=CCNC(=O)c1ccc2c3n(nc2c1)-c1ccc(C)cc1CO3	–	891 nM (active)
CCOc1ccc(-c2nnc(-c3ccco3)o2)cc1	–	355 nM (active)
CCN(CC(=O)Nc1ccc(OC)cc1)C(=O)CSCc1ccc(C)cc1	-5.85% (inactive)	–
O=C(CCc1ccccc1)Nc1cccc(-c2nnc(-c3ccco3)o2)c1	2.91% (inactive)	–
CCCCN(C(=O)c1nn(C)c(=O)c2ccccc12)c1c(N)n(CCC)c(=O)[nH]c1=O	-1.21% (inactive)	–
CO[C@H]1[C@@H]2C=CO[C@@H](O[C@H]3O[C@@H](CO)[C@H](O)[C@@H](O)[C@@H]3O)[C@@H]2[C@@]2(CO)O[C@@H]12	-3.32% (inactive)	–
